Results filed as inconclusive are left out. Some structures have more than one record in an assay (separate samples or runs), and their calls can disagree. Activity calls are given as the source filed them. Rule for the calls: active = hit-call score of the fitted dose curve at least 0.9, where 1 is the maximum; inconclusive = response in the unintended direction; inactive = score below 0.9.
Tests used:
[1] = TOX21_p53_BLA_p3_viability: Viability Assessment in the Tox21 HCT-116 p53 Agonism Beta-lactamase Assay, Phase 3 (AID 2283593);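 note: cells exposed to compound for 16 h before reading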
Method in brief: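 HCT116 cells, 4000/well, dosed 5 h after plating by pin transfer (217-fold dilution from DMSO stock) and incubated 16 h at 37C, 5% CO2. Viability read as ATP luminescence with CellTiter-Glo after 30 min at room temperature.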

[2] = biological target: Cellular tumor antigen p53 (Homo sapiens) (UniProt P04637); test: TOX21_p53_BLA_p3_ratio: Tox21 HCT-116 p53 Agonism Beta-lactamase Assay, Ratio, Phase 3 (AID 2283596)
Method in brief: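 Cells were seeded at 4000/well, rested 5 h at 37C, then dosed with DMSO compound solutions (217-fold dilution) for 16 h. CCF4-AM substrate was loaded for 2 h at room temperature, and the 460/530 nm emission ratio was fitted for gain of signal versus DMSO.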

[3] = TOX21_p53_BLA_p4_viability: Viability Assessment in the Tox21 HCT-116 p53 Agonism Beta-lactamase Assay, Phase 4 (AID 2283597);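 note: hits lower the luminescence signal meaning cytotoxicity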
Method in brief: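 In this multiplexed secondary endpoint, HCT116 cells (4000 per well, compound at 5 h, 16 h treatment) received CellTiter-Glo after the beta-lactamase read. Luminescence after 30 min RT reflects ATP, and falling signal marks cytotoxicity.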

[4] = biological target: Cellular tumor antigen p53 (Homo sapiens) (UniProt P04637); test: TOX21_p53_BLA_p5_ratio: Tox21 HCT-116 p53 Agonism Beta-lactamase Assay, Ratio, Phase 5 (AID 2283599)
Method in brief: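 HCT-116 p53-bla cells (4000/well) plated 5 h, dosed with compound (217-fold DMSO dilution) for 16 h at 37 C; CCF4-AM substrate 2 h at room temperature. Activity is the 460/530 nm emission ratio (405 nm excitation), fitted in gain-of-signal direction versus DMSO.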

[5] = TOX21_p53_BLA_p5_viability: Viability Assessment in the Tox21 HCT-116 p53 Agonism Beta-lactamase Assay, Phase 5 (AID 2283600)
Method in brief: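 Here cell health was gauged by ATP levels in wells holding 4000 cells, each treated 16 h with DMSO-delivered compounds at 217-fold dilution; reduced luminescence marked toxicity.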

[6] = biological target: Cellular tumor antigen p53 (Homo sapiens) (UniProt P04637); test: TOX21_p53_BLA_p4_ratio: Tox21 HCT-116 p53 Agonism Beta-lactamase Assay, Ratio, Phase 4 (AID 2283601)
Method in brief: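 HCT-116 p53 beta-lactamase reporter cells (4000/well) preincubated 5 h, then compound (217-fold dilution of DMSO stock) for 16 h at 37C. CCF4-AM substrate added 2 h at room temperature; 460/530 nm emission ratio fitted upward versus DMSO.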

[7] = Tanguay_ZF_120hpf_MORT_legacy: (Legacy) Oregon State University Tanguay Lab 120 Hour Post-fertilization zebrafish Assay for Mortality (AID 2283633);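 for AC50: fitted as increase in binary mortality versus DMSO negative control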
Method in brief: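 Single dechorionated Tropical 5D embryos were held with test chemical (0.64% DMSO final) from 6 to 120 hpf at 28C under foil. Deaths at 24 or 120 hpf were recorded as binary calls, analysed for increase over DMSO controls.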

[8] = Tanguay_ZF_120hpf_YSE_legacy: (Legacy) Oregon State University Tanguay Lab 120 Hour Post-fertilization zebrafish Assay for Yolk Sac Edema (AID 2283634);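 for AC50: actives raise the incidence of yolk sac edema above the DMSO baseline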
Method in brief: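 Single dechorionated embryos were held in sealed plates at 28C with test chemical (0.64% DMSO final) from 6 hpf until 120 hpf. Edema of the yolk sac was then recorded as a binary endpoint; non-mortality endpoints were skipped for dead embryos.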

[9] = Tanguay_ZF_120hpf_AXIS_legacy: (Legacy) Oregon State University Tanguay Lab 120 Hour Post-fertilization zebrafish Assay for Body Axis Malformation (AID 2283635);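 for AC50: potency for an increased fraction of larvae scored with body axis malformation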
Method in brief: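 Each dechorionated embryo was exposed alone from 6 hpf, with DMSO at 0.64% (vol/vol) and trimethyltin chloride 5 uM as positive control. Axis malformation was recorded at 120 hpf unless the embryo had died.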

[10] = Tanguay_ZF_120hpf_EYE_legacy: (Legacy) Oregon State University Tanguay Lab 120 Hour Post-fertilization zebrafish Assay for Eye Malformation (AID 2283636);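 note: binary presence or absence of eye malformation scored by brightfield in 120 hpf larvae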
Method in brief: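 5D wild-type embryos, pronase-dechorionated at 4 hpf; static exposure 6–120 hpf, 28C, dark; DMSO 0.64% final; 5uM trimethyltin chloride positive control. Binary eye-defect scoring at 120 hpf; dead embryos not scored.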

[11] = Tanguay_ZF_120hpf_SNOU_legacy: (Legacy) Oregon State University Tanguay Lab 120 Hour Post-fertilization zebrafish Assay for Snout Malformation (AID 2283637)
Method in brief: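 Binary brightfield scoring of snout malformation at 120 hpf. Dechorionated 5D wild-type embryos, one per well, static exposure from 6 hpf at 28C, sealed and dark; final DMSO 0.64% (vol/vol), DMSO as baseline; 5uM trimethyltin chloride positive control.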

[12] = Tanguay_ZF_120hpf_JAW_legacy: (Legacy) Oregon State University Tanguay Lab 120 Hour Post-fertilization zebrafish Assay for Jaw Malformation (AID 2283638);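 for AC50: active means more embryos with jaw malformation than DMSO controls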
Method in brief: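 Wild-type 5D embryos, chorion removed at 4 hpf, dosed singly from 6 hpf; 28C static, sealed, foil-covered, to 120 hpf. Endpoint: jaw defect yes/no (brightfield); mortality excludes scoring.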

[13] = Tanguay_ZF_120hpf_OTIC_legacy: (Legacy) Oregon State University Tanguay Lab 120 Hour Post-fertilization zebrafish Assay for Otic Vesicle Malformation (AID 2283639)
Method in brief: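 Wild-type zebrafish larvae, whole-embryo exposure from early stage to 120 hpf at 28C. Binary brightfield scoring of otic vesicle morphology, fitted in the positive direction against the DMSO baseline.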

[14] = Tanguay_ZF_120hpf_PE_legacy: (Legacy) Oregon State University Tanguay Lab 120 Hour Post-fertilization zebrafish Assay for Pericardial Edema (AID 2283640);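 for AC50: potency for increased incidence of pericardial edema versus DMSO baseline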
Method in brief: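 Zebrafish larvae are exposed from early development to 120 hpf at 28C, with 0.64% DMSO final. Each surviving larva receives a yes/no pericardial edema call by brightfield imaging, analysed relative to the DMSO baseline.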

[15] = Tanguay_ZF_120hpf_SOMI_legacy: (Legacy) Oregon State University Tanguay Lab 120 Hour Post-fertilization zebrafish Assay for Somite Malformation (AID 2283647)
Method in brief: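 Somitogenesis defects are recorded as binary calls in whole larvae at 120 hpf after continuous static chemical exposure starting at 6 hpf in dechorionated 5D embryos. DMSO serves as negative control and baseline.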

[16] = Tanguay_ZF_120hpf_PFIN_legacy: (Legacy) Oregon State University Tanguay Lab 120 Hour Post-fertilization zebrafish Assay for Pectoral Fin Malformation (AID 2283648);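 note: each larva judged yes or no for fin defect by brightfield with dead larvae skipped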
Method in brief: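 Binary pectoral fin malformation call at 120 hpf by brightfield microscopy; 5D wild-type zebrafish, chorion removed at 4 hpf, one embryo per well from 6 hpf, static exposure at 28C; DMSO (0.64% final) as baseline.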

[17] = Tanguay_ZF_120hpf_CFIN_legacy: (Legacy) Oregon State University Tanguay Lab 120 Hour Post-fertilization zebrafish Assay for Caudal Fin Malformation (AID 2283649)
Method in brief: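 Single dechorionated 5D wild-type embryos are dosed at 6 hpf (final DMSO 0.64%) and held statically at 28C. Caudal fin malformation is recorded as present or absent at 120 hpf under brightfield, excluding dead embryos.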

[18] = Tanguay_ZF_120hpf_PIG_legacy: (Legacy) Oregon State University Tanguay Lab 120 Hour Post-fertilization zebrafish Assay for Pigmentation Malformation (AID 2283650);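 note: dechorionated Tropical 5D zebrafish embryos exposed singly from 6 to 120 hpf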
Method in brief: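 Brightfield scoring of pigmentation malformation at 120 hpf, recorded as binary present/absent per larva. Exposure: dechorionated 5D wild-type embryos, one per well, static from 6 hpf at 28C, final DMSO 0.64% (vol/vol). Dead embryos not scored.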

[19] = Tanguay_ZF_120hpf_CIRC_legacy: (Legacy) Oregon State University Tanguay Lab 120 Hour Post-fertilization zebrafish Assay for Circulatory Malformation (AID 2283651)
Method in brief: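 Binary circulatory-malformation call at 120 hpf via brightfield imaging, relative to DMSO controls. Embryos (5D strain, chorion removed) received static, light-shielded exposure at 28C.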

Measured: AC50

Sequence of Cellular tumor antigen p53 (Homo sapiens) (P04637 whole entry, looked up): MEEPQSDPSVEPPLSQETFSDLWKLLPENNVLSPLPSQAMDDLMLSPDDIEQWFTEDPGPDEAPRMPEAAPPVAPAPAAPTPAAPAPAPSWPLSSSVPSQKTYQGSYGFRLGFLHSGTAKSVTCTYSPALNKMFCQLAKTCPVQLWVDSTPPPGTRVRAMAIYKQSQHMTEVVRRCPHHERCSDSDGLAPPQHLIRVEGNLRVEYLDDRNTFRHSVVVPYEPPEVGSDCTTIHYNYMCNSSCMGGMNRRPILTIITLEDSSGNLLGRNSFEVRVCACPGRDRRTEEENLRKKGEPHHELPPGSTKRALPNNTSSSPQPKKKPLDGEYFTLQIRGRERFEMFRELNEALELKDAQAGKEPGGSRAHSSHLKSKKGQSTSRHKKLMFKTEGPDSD

COc1nn(CSP(=S)(OC)OC)c(=O)s1
not listed: [19]
inactive: all other assays above

CCC(C)(C)C(=O)OC1=C(c2ccc(Cl)cc2Cl)C(=O)OC12CCCCC2
active: [1] 74.9 µM | [2] 2.5 µM | [4] 28.4 µM
not listed: [5]
inactive: all other assays above

Oc1cc(Cl)ccc1Oc1ccc(Cl)cc1Cl
inactive: [3] | [4] | [5] | [6] | [7] | [8] | [9] | [10] | [11] | [12] | [13] | [14] | [15] | [16] | [17] | [18] | [19]
active: [1] 54.2 µM | [2] 78.1 µM | [3] 41.3 µM | [4] 81.1 µM | [5] 48 µM | [6] 79 µM | [7] 26.5 µM

CC(C)(C)C(O)/C(=C\c1ccc(Cl)cc1Cl)n1cncn1 (stereo not given)
active: [3] 51.8 µM | [8] 34.4 µM | [9] 70.7 µM | [10] 37.4 µM | [11] 30.9 µM | [12] 25 µM | [13] 11.6 µM | [14] 42.4 µM | [16] 42.5 µM
inactive: [1] | [2] | [4] | [5] | [6] | [7] | [15] | [18] | [19]

CC1(c2ccc(Oc3ccccc3)cc2)OC(=O)N(Nc2ccccc2)C1=O (stereo not given)
active: [3] 19.5 µM | [4] 46.4 µM | [6] 51.2 µM
not listed: [14] | [15]
inactive: all other assays above

Reference: PubChem BioAssay (EPA / NIEHS)
